Assay results taken from PubChem BioAssay AID1159580 (chemical genetic matrix, 2015).
Among all 5,500 compounds or so, about 2,000 (36%) were called active. About 18% were inconclusive and are not listed. Cut-off read from the data, not from the text of the source: active = normalized growth mostly below about 0.91 (no sharp cut-off); inconclusive = no clear call, values can overlap the other calls; inactive = mostly above about 0.92. Some of the results follow.

Assay: chemical genetic growth profiling, strain panel (AID 1159580);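 note: tested at 20 µM; growth read once vehicle control cultures reached saturation at 30 °C; 1 = growth at the plate median or of vehicle wells; lower values mean less growth of the strain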
Conditions: growth OD
[1] = S. cerevisiae deletion strains, locus YAL013W, strain DEP1, active compounds read low
[2] = S. cerevisiae deletion strains, locus YBR229C, strain ROT2, active compounds read low
[3] = S. cerevisiae deletion strains, locus YDL101C, strain DUN1, active compounds read low
[4] = S. cerevisiae deletion strains, locus YDR150W, strain NUM1, active compounds read low
[5] = S. cerevisiae deletion strains, locus YEL061C, strain CIN8, active compounds read low
[6] = S. cerevisiae deletion strains, locus YGR078C, strain PAC10, active compounds read low
[7] = S. cerevisiae deletion strains, locus YHR030C, strain SLT2, active compounds read low
[8] = S. cerevisiae deletion strains, locus YHR087W, strain rtc3, active compounds read low
[9] = S. cerevisiae deletion strains, locus YJL187C, strain SWE1, active compounds read low
[10] = S. cerevisiae deletion strains, locus YJR043C, strain POL32, active compounds read low
[11] = S. cerevisiae deletion strains, locus YJR075W, strain HOC1, active compounds read low
[12] = S. cerevisiae deletion strains, locus YKL190W, strain CNB1, active compounds read low
[13] = S. cerevisiae deletion strains, locus YLR039C, strain RIC1, active compounds read low
[14] = S. cerevisiae deletion strains, locus YLR058C, strain SHM2 (second series), active compounds read low
[15] = S. cerevisiae deletion strains, locus YLR085C, strain ARP6, active compounds read low
[16] = S. cerevisiae deletion strains, locus YLR262C, strain YPT6, active compounds read low
[17] = S. cerevisiae deletion strains, locus YML094W, strain GIM5, active compounds read low
[18] = S. cerevisiae deletion strains, locus YMR219W, strain ESC1, active compounds read low
[19] = S. cerevisiae deletion strains, locus YMR263W, strain SAP30, active compounds read low
[20] = S. cerevisiae deletion strains, locus YNL153C, strain GIM3, active compounds read low
[21] = S. cerevisiae deletion strains, locus YNL298W, strain CLA4 (second series), active compounds read low
[22] = S. cerevisiae deletion strains, locus YNL322C, strain KRE1, active compounds read low
[23] = S. cerevisiae deletion strains, locus YNR030W, strain Alg12, active compounds read low
[24] = S. cerevisiae deletion strains, locus YPL055C, strain LGE1, active compounds read low
[25] = S. cerevisiae deletion strains, locus YPL241C, strain CIN2, active compounds read low
[26] = S. cerevisiae deletion strains, locus YPR135W, strain CTF4, active compounds read low

Measured: normalized growth

N/C(Cc1cccc2ccccc12)=N/O
active: [25] 1.22 [resistant]
inactive: [1] 1 | [2] 1.02 | [3] 1.01 | [4] 0.986 | [5] 1.02 | [6] 1.01 | [7] 1.02 | [8] 1.02 | [9] 1.02 | [10] 1.02 | [11] 1.05 | [12] 1.02 | [13] 1.06 | [14] 1.01 | [15] 1.14 | [16] 1.02 | [17] 1.01 | [18] 1.03 | [19] 1.04 | S. cerevisiae deletion strains, locus YMR307W, strain GAS1, active compounds read low 1.17 | [20] 0.997 | [21] 1.02 | [22] 1 | [23] 1 | S. cerevisiae deletion strains, locus YOL006C, strain TOP1, active compounds read low 1.05 | [24] 0.897 | [26] 0.945 | S. cerevisiae strains, strain wild type, active compounds read low 1.02

CCc1cccc(N(C)C(N)=Nc2cccc3ccccc23)c1
inactive: S. cerevisiae deletion strains, locus YAL040C, strain CLN3, active compounds read low 0.98 | S. cerevisiae deletion strains, locus YCL061C, strain MRC1 (second series), active compounds read low 0.989 | [4] 0.998 | S. cerevisiae deletion strains, locus YER002W, strain NOP16, active compounds read low 1.03 | [6] 0.97 | [11] 0.983 | S. cerevisiae deletion strains, locus YNL175C, strain NOP13, active compounds read low 1.03 | S. cerevisiae deletion strains, locus YNL197C, strain WHI3, active compounds read low 1 | S. cerevisiae deletion strains, locus YNL224C, strain SQS1, active compounds read low 0.993 | S. cerevisiae deletion strains, locus YOR083W, strain WHI5 (second series), active compounds read low 0.931 | [25] 0.989

O=C(O)CCCNCc1cccc2ccccc12
inactive: [1] 1.01 | [2] 1.01 | [3] 0.998 | [4] 0.984 | [5] 1.01 | [6] 1.01 | S. cerevisiae deletion strains, locus YGR229C, strain SMI1, active compounds read low 1 | [7] 1.02 | [8] 1.01 | [9] 1 | [10] 1.01 | [11] 0.974 | [12] 1 | [13] 1 | [14] 1 | [15] 1.01 | [16] 0.999 | [17] 1.07 | [18] 0.992 | [19] 1 | [20] 0.992 | [21] 1 | [22] 1.01 | [23] 1 | [24] 1.03 | [25] 1.06 | [26] 1.05
